PubChem BioAssay (NCATS)
Inconclusive results are not listed. Active and inactive are the calls of the source. Calls come from the whole dose curve.

Assay: Primary qHTS for Huh7 cytotoxicity: counterscreen for inhibitors of MERS-S pseudotyped particle cell entry (AID 1479147)
Details: cell viability read-out; series mostly up to 57.1 µM; activity change, negative = cytotoxicity: at the top concentration
% is set by controls: 0 for no effect and ±100 for the full control effect.

| SMILES | outcome | activity change, negative = cytotoxicity |
| --- | --- | --- |
| CCNC(=O)NCCCOc1cccc(CN2CCCCC2)c1 | inactive | – |
| CCOCC(O)COc1ccc(NC(=O)CC[S+](C)C)cc1 (centres undefined) | inactive | – |
| CCOC(=O)OC(C)OC(=O)[C@@H]1N2C(=O)[C@@H](NC(=O)[C@H](N)c3ccccc3)[C@H]2SC1(C)C (some centres undefined) | inactive | – |
| COc1ccc2c(c1OC)C(=O)O[C@@H]2[C@H]1c2c(cc3c(c2OC)OCO3)CCN1C | – | -3.02% (inactive) |
| CC1(C)[C@@H](OC(=O)CCC(=O)O)CC[C@]2(C)[C@H]3C(=O)C=C4[C@@H]5C[C@@](C)(C(=O)O)CC[C@]5(C)CC[C@@]4(C)[C@]3(C)CC[C@@H]12 | inactive | – |
| CC(C)c1cc2c(cc1S(=O)(=O)O)[C@@]1(C)CCC[C@@](C)(C(=O)O)[C@@H]1CC2 | inactive | – |
| Oc1ccc(C(O)CNCCCCCCNCC(O)c2ccc(O)c(O)c2)cc1O (centres undefined) | inactive | – |
| CNC1CCCN(c2c(F)cc3c(=O)c(C(=O)O)cn(C4CC4)c3c2OC)C1 (centres undefined) | inactive | – |
| COC(=O)Nc1nc2ccc(Sc3ccccc3)cc2[nH]1 | – | -13.1% (inactive) |
| CC1(C)[C@H](C(=O)O)N2C(=O)C[C@H]2S1(=O)=O | inactive | – |
| CC(O)Cn1cnc2c1c(=O)n(C)c(=O)n2C (centres undefined) | inactive | – |
| O=C(O)CCNC(=O)c1ccccc1 | inactive | – |
| COc1ccccc1N1CCN(CCCNc2cc(=O)n(C)c(=O)n2C)CC1 | inactive | – |
| CC(=O)CCC(=O)O | inactive | – |
| Nc1nc2ncc(CNc3ccc(C(=O)N[C@@H](CCC(=O)O)C(=O)O)cc3)nc2c(=O)[nH]1 | inactive | – |
| Cc1c(C(=O)NN2CCCCC2)nn(-c2ccc(Cl)cc2Cl)c1-c1ccc(Cl)cc1 | – | 3.71% (inactive) |
| CN(C)C(=O)Oc1cccc([N+](C)(C)C)c1 | inactive | – |
| Cc1ccc(C(C)OC(=O)C2(C)CCC(C(=O)O)C2(C)C)cc1 (centres undefined) | – | -16.8% (inactive) |
| CC(=O)N(CC(=O)N(C)C)c1ccccc1 | inactive | – |
| O=C1OC2(c3ccc(O)cc3Oc3cc(O)ccc32)c2ccccc21 | – | 0.683% (inactive) |
| O=[N+]([O-])c1nccn1CO[C@@H](CO)[C@H](O)CO | inactive | – |

Assay: Primary qHTS for inhibitors of MERS-S pseudo-typed particle cell entry (AID 1479149); note: nearly all actives have a fitted effect of over 60% in size
Details: MERS-S pseudotyped particle entry, luciferase; series mostly up to 57.1 µM; activity change, negative = inhibition: at the top concentration

| SMILES | outcome | activity change, negative = inhibition |
| --- | --- | --- |
| C/C(=C(\CCOP(=O)(O)O)SC(=O)c1ccccc1)N(C=O)Cc1cnc(C)nc1N | inactive [at 5.34 µM] | – |
| NCC1CCC(C(=O)Oc2ccc(CCC(=O)O)cc2)CC1 (centres undefined) | inactive | – |
| CC[N+]1(CC)CCC(=C(c2ccccc2)c2ccccc2)C1C (centres undefined) | – | 2.39% (inactive) |
| CCCn1cnc2c1c(=O)n(CCCCC(C)=O)c(=O)n2C | inactive | – |
| CCCCCOc1ccc(C2SC(=O)NC2=O)cc1OCC (centres undefined) | inactive | – |
| CC1=C(CC(=O)O)c2cc(F)ccc2/C1=C\c1ccc(S(C)=O)cc1 (centres undefined) | inactive | – |
| COc1ccc2c(c1)c(CC(=O)OCC(=O)O)c(C)n2C(=O)c1ccc(Cl)cc1 | inactive | – |
| Cc1c(C)c2c(c(C)c1OC(=O)CCC(=O)OCCO)CC[C@@](C)(CCC[C@H](C)CCC[C@H](C)CCCC(C)C)O2 | – | -26.6% (inactive) |
| CCCc1ncc(C[n+]2ccccc2C)c(N)n1 | inactive | – |
| Nc1c2c(nc3ccccc13)CCCC2 | – | -20.5% (inactive) |
| CSc1ccc(C(=O)c2[nH]c(=O)[nH]c2C)cc1 | inactive | – |
| CC(=O)OCC(=O)[C@@]12N=C(C)O[C@@H]1C[C@H]1[C@@H]3CCC4=CC(=O)C=C[C@]4(C)[C@H]3[C@@H](O)C[C@@]12C | inactive | – |
| CCCOc1ccc2nc(NC(=O)OC)[nH]c2c1 | – | 1.17% (inactive) |
| NC(N)=NC(=O)c1nc(Cl)c(N)nc1N | inactive | – |
| CC(C)(C)C(=O)C(Oc1ccc(Cl)cc1)n1ccnc1 (centres undefined) | inactive | – |
| C[C@]1(Cn2ccnn2)[C@H](C(=O)O)N2C(=O)C[C@H]2S1(=O)=O | inactive | – |
| CN(C)[C@@H]1C(=O)C(C(=O)NCN2CCCC2)=C(O)[C@@]2(O)C(=O)C3=C(O)c4c(O)cccc4[C@@](C)(O)C3C[C@@H]12 (some centres undefined) | inactive | – |
| CCNC(=O)NCCCOc1cccc(CN2CCCCC2)c1 | inactive | – |
| CCOCC(O)COc1ccc(NC(=O)CC[S+](C)C)cc1 (centres undefined) | – | -2.75% (inactive) |
| CCOC(=O)OC(C)OC(=O)[C@@H]1N2C(=O)[C@@H](NC(=O)[C@H](N)c3ccccc3)[C@H]2SC1(C)C (some centres undefined) | – | 7.7% (inactive) |
| COc1ccc2c(c1OC)C(=O)O[C@@H]2[C@H]1c2c(cc3c(c2OC)OCO3)CCN1C | inactive | – |
| CC1(C)[C@@H](OC(=O)CCC(=O)O)CC[C@]2(C)[C@H]3C(=O)C=C4[C@@H]5C[C@@](C)(C(=O)O)CC[C@]5(C)CC[C@@]4(C)[C@]3(C)CC[C@@H]12 | inactive | – |
| CC(C)c1cc2c(cc1S(=O)(=O)O)[C@@]1(C)CCC[C@@](C)(C(=O)O)[C@@H]1CC2 | inactive | – |
